# In PubChem BioAssay (Tox21):
# Records with an inconclusive call do not appear. A call without a number means that no potency is given here. Activity calls are given as the source filed them. Calls follow the shape of the dose curve; as a rule, active = well fitted cell-killing curve with a large enough effect in the repeat runs; inconclusive = weak or mixed curves, or effect the other way; inactive = flat fitted curve, though single readings scatter.
# Experiment: qHTS RealTime-Glo MT Cell Viability Assay in HEK293 cells - 32 hour (AID 1224868); also: top concentration of the series differs between compounds; nearly all actives have a fitted effect of over 50% in size
# Conditions: RealTime-Glo luminescence; series mostly up to 76.8 µM; activity change, negative = cytotoxic: at the top concentration
# Text: National Center for Advancing Translational Sciences [NCATS]
# NIH Chemical Genomics Center [NCGC]
# U.S. Environmental Protection Agency [EPA]
# National Institutes of Environmental Health Sciences [NIEHS]
# National Toxicology Program [NTP]
# U.S. Food and Drug Administration [FDA]
# Measure of cell viability is critical in the cell-base assay. Analysis of cell viability is necessary for the characterization of cell responses to cytotoxic drugs and environmental stress. A RealTime-Glo MT Cell Viability Assay to monitor cell viability in real time of continues cell culture during 40 hours of compound treatment was used to screen Tox21 10K library compounds in Hek293 cells. The RealTime-Glo MT Cell Viability Assay is a nonlytic, homogeneous, bioluminescent method to measure cell viability in real time using a simple, plate-based method. The assay involves adding NanoLuc luciferase and a cell-permeant prosubstrate to cells in culture. Viable cells reduce the proprietary prosubstrate to generate a substrate for NanoLuc luciferase. This substrate diffuses from cells into the surrounding culture medium, where it is rapidly used by the NanoLuc Enzyme to produce a luminescent signal. The signal correlates with the number of viable cells, making the assay well suited for cytotoxicity studies.
# Tox21 Assay Protocol Summary:
# The mixture of Hek293 cell suspension and reagents were dispensed at 600cells/6 ul/well in 1536-well tissue culture treated black solid bottom plates using a Multidrop dispenser. After the assay plates were incubated at a 37 C/5% CO2 incubator for 5 hours, 23 nL of compounds dissolved in DMSO, positive and negative controls was transferred to the assay plate by a pintool work station. The plates were incubated at 37 C for 40 hours. The luminescence intensity were measured at 0h, 8h, 16h, 24h, 32h and 40h time points using ViewLux plate reader during compound treatment.
Structure (SMILES),Potency,"activity change, negative = cytotoxic"
CNc1cnn(-c2cccc(C(F)(F)F)c2)c(=O)c1Cl,inactive,–
CCOP(=S)(OCC)Oc1cc(C)nc(C(C)C)n1,inactive,–
Oc1c(Br)cc(Br)cc1Br,–,1.23% [at 35.3 µM] (inactive)
CNC(=O)O/N=C(\SC)C(=O)N(C)C,inactive,–
COC(=O)Nc1cccc(OC(=O)Nc2cccc(C)c2)c1,inactive,–
CNC(=O)O/N=C/C(C)(C)S(C)=O (stereo not given),inactive,–
O=C(O)c1cc(Oc2ccc(C(F)(F)F)cc2Cl)ccc1[N+](=O)[O-],inactive,–
CCOP(=S)(OCC)Oc1ccc([N+](=O)[O-])cc1,inactive,–
CN(C)C(=O)Nc1cccc(C(F)(F)F)c1,inactive,–
CNC(=O)O/N=C/C(C)(C)SC,inactive,–
Cc1ccc(N)cc1,inactive,–
Nc1cc(Cl)cc(Cl)c1,inactive,–
Cc1cc(O)ccc1Cl,inactive,–
N#Cc1cccc(C#N)c1,inactive,–
Nc1nc(N)nc(NC2CC2)n1,inactive,–
O=C(O)COc1ccccc1,inactive,–
Cl/C=C/Cl,inactive,–
Cl[C@H]1OCCO[C@@H]1Cl,inactive,–
COC(C)(C)CCCC(C)C/C=C/C(C)=C/C(=O)OC(C)C (stereo not given),–,5.74% [at 35.3 µM] (inactive)
OCC(O)CCl (stereo not given),inactive,–

Structure (SMILES),Potency,"activity change, negative = cytotoxic"
ClC(Cl)c1ccccc1,inactive,–
OC[C@@H](O)[C@H]1O[C@@H]2O[C@H](C(Cl)(Cl)Cl)O[C@@H]2[C@H]1O,inactive,–
O=C(O)C(Br)Br,inactive,–
C=CCN=C=S,inactive,–
CCSC(=O)N1CCCCCC1,–,1.96% (inactive)
OCc1ccco1,inactive,–
Cc1ccc(O)c(C)c1,inactive,–
NNc1ccccc1,inactive,–
CN(C)C(=O)Cl,–,8.82% (inactive)
C[C@]12CC[C@H](O)CC1=CC[C@@H]1[C@@H]2CC[C@]2(C)C(=O)CC[C@@H]12,–,-15% [at 35.3 µM] (inactive)
Cc1cccc(C)c1NC(=O)CN1CCCC1=O,inactive,–
O=[N+]([O-])c1cc([As](=O)(O)O)ccc1O,inactive,–
CC(C)(C)C(=O)CCl,inactive,–
CN(C)CCC#N,–,0.819% (inactive)
FC(F)(F)c1ccc(Cl)cc1,inactive,–
COc1nc(NC(C)C)nc(NC(C)C)n1,inactive,–
C[C@H]1C(=O)O[C@@H]2CCN3CC=C(COC(=O)[C@](C)(O)[C@]1(C)O)[C@H]23,inactive,–
O=S(=O)(O)OOS(=O)(=O)O,inactive,–
CNC(=O)O/N=C/C(C)(C)S(C)(=O)=O,inactive,–
Cc1cccc(C)c1N,inactive,–
